According to PubChem BioAssay AID1259397 (Fisher Drug Discovery Resource Center, 2018):
Values joined by “and” are separate entries in the source; they are usually repeats but may differ in a detail not shown here. Equal values may be shown once. The whole screen tested about 130,000 compounds, of which about 230 (0.18%) were called active. This is one part of a sample in which actives are shown more often than they occur. Values without a mark were called inactive.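 The calls were made as follows: active = inhibition of cGAS enzyme activity at or above 60%; inactive = the rest.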

Target: Cyclic GMP-AMP synthase (Mus musculus) (UniProt Q8C6L5)
Assay: inhibitors of Mus musculus cyclic GMP-AMP synthase, initial high-throughput assay, cell-free, RapidFire MS (AID 1259397);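 also: enzyme stimulated by 45 bp dsDNA with ATP and GTP substrates; cGAMP share of summed cGAMP plus half ATP and half GTP signals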
Conditions: recombinant mouse cGAS, cGAMP by RapidFire MS; at 12.5 µM; active compounds read high

Sequence of Cyclic GMP-AMP synthase (Mus musculus) (Q8C6L5 whole entry, looked up): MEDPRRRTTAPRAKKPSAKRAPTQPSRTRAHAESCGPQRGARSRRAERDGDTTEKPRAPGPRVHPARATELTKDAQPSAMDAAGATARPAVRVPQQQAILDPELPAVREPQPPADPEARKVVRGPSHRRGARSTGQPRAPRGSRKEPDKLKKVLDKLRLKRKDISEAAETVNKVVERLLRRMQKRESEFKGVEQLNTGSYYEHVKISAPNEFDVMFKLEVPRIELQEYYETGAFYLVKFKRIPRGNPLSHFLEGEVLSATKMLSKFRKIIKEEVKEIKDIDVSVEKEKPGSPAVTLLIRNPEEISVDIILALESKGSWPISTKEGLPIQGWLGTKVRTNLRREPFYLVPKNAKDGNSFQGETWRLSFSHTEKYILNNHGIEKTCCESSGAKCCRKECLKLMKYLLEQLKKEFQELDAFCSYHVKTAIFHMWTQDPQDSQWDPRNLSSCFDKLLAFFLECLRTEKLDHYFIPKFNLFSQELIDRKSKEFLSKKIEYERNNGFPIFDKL

Structure (SMILES)	inhibition
Cc1nc2c(c(NCc3csc(-c4cnccn4)n3)n1)CCN(C)CC2	-14.9%
Cn1c(=O)c2c(nc(CN3CCCCC3)n2Cc2cccc3ccccc23)n(C)c1=O	-3.06%
O=[N+]([O-])c1cc(S(=O)(=O)C(F)(F)F)ccc1N1CCCC1	-9.38%
Cc1ccc(NC(=O)Cc2nc(-c3ccc4c(c3)CCO4)cs2)c(C)c1	4.73%
CCCN(C)CC1CCN(C(C)C(=O)Nc2ccc(C(F)(F)F)cc2)C1 (centres undefined)	93.9% (active)
O=C1COCc2ccc(-c3cccnc3)cc2N1CC1CC1	-11.8%
O=C1N(CCCc2ccccc2)CCCC12CCN(c1cnccn1)C2 (centres undefined)	-11%
CCn1ccnc1CN(C)C(=O)c1cc(COc2cccc3cnccc23)on1	-1.51% and -6.44%
Cc1noc(C)c1C(=O)N1CCC1(C)C(=O)NS(=O)(=O)c1ccc(C#N)cc1 (centres undefined)	-9.56%
CCNC(=O)c1cc(Cl)ccc1NS(=O)(=O)c1cn[nH]c1	-6.14%
O=C(CCSCc1ccccn1)NCc1ccc(Br)s1	7.74%
Cc1nc2c(cnn2C(C)C)c(C)c1CCC(=O)NC1CCCC1	-7.8%
Cc1ccccc1NC(=O)Cn1cc(S(=O)(=O)c2ccc(F)cc2)c(=O)c2cc3c(cc21)OCO3	-8.2%
O=C(CN1C(=O)NC2(CCCC2)C1=O)N1CCN(C(=O)c2cccs2)CC1	-1.67%
CC(Nc1ncnc2sc3c(c12)CCCC3)c1ccccc1 (centres undefined)	-2.34%
O=C(CC1CSc2nccc(=O)n21)Nc1ccc(Oc2ccccc2)cc1 (centres undefined)	-4.45%
O=C(Nc1ccc(F)cc1)Nc1ccc(OC(F)F)cc1	-13.8%
Cc1cnn(CC2CCN(C(=O)c3ccccc3C3CCNC3)CC2)c1 (centres undefined)	3.82%
NC(=O)Cn1nnc(-c2ccccc2Br)n1	-12.5%
COCCn1c(-c2cc(OC)ccc2OC)csc1=Nc1ccc(OC)cc1	-17.5%
COc1cccc(N(CN2C(=O)c3ccccc3C2=O)C(C)=O)c1	22.9%
FC(F)C(F)(F)C(F)(F)C(F)(F)CNCc1ccco1	6.11%
COc1ccc(OC)c(NC(=O)C(C)N2CCN(Cc3ccc(Cl)s3)CC2)c1 (centres undefined)	-4.59%
Cc1ccc(C)c(CNc2cccc(C(=O)N3CCC(O)CC3)c2)c1	-8.84%

Structure (SMILES)	inhibition
Cc1cc2nc3c(=O)[nH]c(=O)nc-3n(C[C@H](O)[C@H](O)[C@H](O)CO)c2cc1C	87.9% (active)
O=C(O)c1cc(-c2ccccc2)nn1-c1ccc(Cl)cc1	-1.5%
O=C(CCn1cnc2ccccc2c1=O)Nc1cc2c(cc1Br)OCCO2	-1.61%
C=CCN(CC=C)C(=O)CSc1nc2scc(-c3ccc(F)cc3)c2c(=O)n1C	11.1%
N#Cc1cccc(CN2CCN3C(C(=O)NCCCc4ccccc4)=COC3=NC2=O)c1	-8.68%
CCCN1C(=O)CCc2cc(NC(=O)COC)ccc21	-1.31%
CCOc1ccc2c(c1)C(C)CC(C)(C)N2C(=O)C1CCN(C(=O)C2CC2)CC1 (centres undefined)	-7.85%
CCN(Cc1ccccc1)C(=O)COC(=O)c1cccc(O)c1	5.18%
O=C(NCCc1ccccc1)C1=COC2=NC(=O)N(Cc3ccccc3C(F)(F)F)CCN12	-9.37%
C=CC[C@H]1CC(C)=C[C@H](CC=C)N1C(=O)c1cnc2cccc(C)n2c1=O	-2.04%
CCO[C@H]1COC[C@@H]1NCC(=O)Nc1ccc(Cl)c(OC)c1	-5.39%
O=c1oc2c(CN3CC4CC(C3)c3cccc(=O)n3C4)c(O)ccc2cc1-c1nc2ccccc2s1 (centres undefined)	-0.297%
COc1cc(CNC(C)(C)CO)ccc1OCC(=O)Nc1ccc(C)cc1	-4.89%
CCNC(=O)C1(C)CCN(Cc2ccc(C(=O)OCC)o2)C1 (centres undefined)	-5.82%
O=C(NC[C@H]1C[C@H]2C=C[C@H]1C21CC1)C1CCN(Cc2ccco2)CC1	-6.29%
CCN(CC)C(=O)N1CCCC(C(=O)Nc2ccc(S(=O)(=O)C(F)F)cc2)C1 (centres undefined)	6.42%
Cc1ccc(C)c(C=C2SC(N3CCOCC3)=NC2=O)c1	-2.54%
Cc1ccc(C(=O)Nc2ccc(C(=O)NCC(N)=O)cc2)cc1Cl	-5.23%
O=S(=O)(NCc1ccccc1)NCc1csc(-c2cnccn2)n1	-34.7%
Cc1ccc(C(=O)NCC(NC(=O)c2ccc(C)nc2)C(C)C)cn1 (centres undefined)	3.43%
CCCn1c(=O)n(C)c(=O)c2c(SCC(=O)C(C#N)=C(C)N)nc(CC(C)C)nc21	-1.38%
Cc1cc(C)n(CC2CCN(C(=O)C3CCN(S(C)(=O)=O)CC3)CC2)n1	-6.54%
Cc1ccc(NC(=O)C(C)N2CCCC(C(F)(F)F)C2)cc1 (centres undefined)	-5.21%
CCOc1ccc(Cl)cc1S(=O)(=O)N1CCN(CCO)CC1	-1.81%

Structure (SMILES)	inhibition
CCN(CCn1cccn1)C(=O)CC1C(=O)NCCN1C1Cc2ccccc2C1 (centres undefined)	3.93% and -3.95%
Cn1ccnc1CN(C(=O)c1scc2c1CCCC2)C1CC1	-27.6%
CCC(N)(C(=O)OC)c1ccccc1 (centres undefined)	-5.42%
C=C(C)Cn1c(N2CCN(Cc3cccc(C)c3)CC2)nc2c1c(=O)[nH]c(=O)n2C	-6.09%
Cc1ccc(-c2nc(CCNC(=O)c3cccc(C)c3)cs2)cc1	5.19%
CC(CC(=O)Nc1ccc(F)cc1)n1cncn1 (centres undefined)	-11%
CCOc1ccc(CNC(=O)Cc2sc(=S)[nH]c2C)cc1F	-6.57%
CC(N)=C(C#N)C(=O)COC(=O)c1ccc([N+](=O)[O-])o1	-1.77%
CCCn1c(=O)c2c(nc3n2CCN3c2cc(C)ccc2C)n(C)c1=O	-2.17%
COc1cccc(N2C[C@@H]3C[C@@H](c4cccs4)N4CCC[C@@]34C2=O)c1	-6.87%
Cc1[nH]n2c(=O)c3c(nc2c1-c1cccc2ccccc12)CCCC3	1.14%
CC(C)C1CN(C(=O)CCn2cncn2)CCCN1Cc1ccc(F)cc1 (centres undefined)	-18%
CCC1=NOC(C(=O)NCCn2c(C)cc(C)nc2=O)C1 (centres undefined)	0.535%
COc1ccccc1CCc1nnc(CCC(=O)NC(C)CCn2cccn2)o1 (centres undefined)	2.62%
COc1cc(C=C2SC(=S)NC2=O)cc(Br)c1O	12%
CCCCN(CCCC)C(=O)c1[nH]c(C)c(C(C)=O)c1C	-6.21%
O=C1NC(=O)C(=Cc2ccc(C(=O)O)cc2)S1	35.6%
CS(=O)(=O)Cc1nc(-c2cc3c(cc2F)NC(=O)CC3)cs1	-12.8%
Cc1cc2nc(N(CCN3CCOCC3)C(=O)C3COc4ccccc4O3)sc2cc1C (centres undefined)	-7.12%
CC(=O)OC(OC(C)=O)c1coc2c(F)cccc2c1=O	2.77%
Cc1ccc(OCc2nc(C(=O)NC3CC(C)(C)NC(C)(C)C3)cs2)cc1	-17.3%
CCn1nc(C(=O)NNC(=O)c2c(C)noc2C)c2ccccc2c1=O	-0.0832%
CC(C)(C)n1ncc2c(=O)n(NC(=O)c3ccc(C(F)(F)F)cc3)cnc21	-4.85%
CC1=C(C(=O)N2CCC(N3CCC(C(=O)NCC4CCCO4)CC3)CC2)OCCO1 (centres undefined)	-2.1%

Structure (SMILES)	inhibition
CCc1ccc2oc3c(c(=O)c2c1)C(c1cccc([N+](=O)[O-])c1)N(c1cc(C)on1)C3=O (centres undefined)	-10.5%
COc1ccc(CC(=O)OCc2cc(-c3ccc4c(c3)OCO4)on2)cc1OC	-7.02%
COc1cc(C)c(CN2CCN(C(=O)C3=COCCO3)CC2)cc1OC	0.561%
CC(C)Oc1ccc(-c2cncn2C)cc1	-19.6%
Cc1cc(C)c(S(=O)(=O)Nc2ccc(-c3cn4ccc(C)nc4n3)cc2)c(C)c1	-25.3%
COc1ccc(-n2c(C)nc3ccc(NC(=O)Nc4ccc(C)cc4C)cc3c2=O)cc1	-11.4%
CC(CCS(C)=O)NC(=O)Nc1ncc(-c2ccccc2)s1 (centres undefined)	-2.71%
COCCCn1c(C)c(C)n2c3c(=O)n(CC(C)C)c(=O)n(C)c3nc12	-5.91%
CN(Cc1ccc(Br)s1)C(=O)CSCc1ccc(C#N)cc1	7.87%
CCc1ccc(NC(=O)C(C)n2cc(C(F)(F)F)ccc2=O)cc1 (centres undefined)	-4.23%
CC(C)c1ccc2c(c1)CCCN2C(=O)CSC1CCS(=O)(=O)C1 (centres undefined)	-7.34%
CC(C)(C)SCCNC(=O)CN(c1ccc(Cl)cc1Cl)S(=O)(=O)c1ccccc1	-1.39%
COc1ccccc1/C=C/C=C1\N=C(c2ccc(C(C)(C)C)cc2)OC1=O	-5.55%
CN1CCN(c2ccc(NC(=O)c3cccs3)c(C(F)(F)F)c2)CC1	-17.2%
CCCNc1nc2c(C)cccn2c(=O)c1C=C1SC(=S)N(CC(C)C)C1=O	-5.08%
CC(C)Cn1c(CN(Cc2ccccc2)CC2CC2)cnc1S(C)(=O)=O	-12.5%
Cc1c(C(=O)NCc2cccc([N+](=O)[O-])c2)sc(=O)n1CCc1ccccc1	-3.1%
CC(=O)N(C)c1ccc(NC(=O)CNCCc2cccs2)cc1	-11.1%
O=C(Cn1ccc(=O)c2ccccc21)Nc1cc(Cl)ccc1C(=O)N1CCCC1	-4.35%
CN(Cc1nc(-c2ccc(Br)s2)no1)c1nccs1	-1.14%
Cn1nnnc1SCCNC(=O)c1ccc2oc(Cc3ccccc3)nc2c1	3.65%
COc1ccc(C2=CCN(C(=O)c3csc(NC(C)=O)n3)CC2)cc1	-5.03%
